In PubChem BioAssay (NCI) one finds growth data, which are given here for 39 compounds.

SMILES strings stand for the structures. Several values for one entry are separate records, joined by “and”; a condition that tells them apart may be missing. Equal values may be shown once. This is part of a sample that, as a whole, favours compounds with a hit. Of some 83,000 tested, about 20% had one in any assay.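 Growth was measured after 48 h exposure to one concentration of compound in 96-well plates. Values under 10 count as active.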 Activity calls are given as the source filed them.

In the assay the test system is TK-10 renal. In words: NCI-60 one-dose screen, 48 h (100 = growth as untreated, 0 = no growth, -100 = all killed). To be noted: 10 µM unless noted.
Turning to `Cn1c2c(c3ccccc3c1=O)C(=O)c1ccccc1-2`, the growth was -92.2% [100 µM] (active) and -100% [100 µM] (active).

With `C=CC1=C(C)C2=NC1=CC1=NC(=C(CC)/C1=C\O)C=C1N=C3C(=C1C)C(=O)[C@H](C(=O)OC)C3=C1NC(=C2)[C@@H](C)[C@@H]1CCC(=O)O`, the growth is 3.23% [100 µM] (active) and 7.05% [100 µM] (active).

Take `CCCCCCCCCC(O)CC(=O)c1c(O)cccc1O` (centres undefined): the growth was 4.56% [100 µM] (active) and 1.03% [100 µM] (active).

Turning to `COc1cc(-c2nc(SC)nc3c2CCc2ccccc2-3)cc(OC)c1OC`, the growth is 41.4% [100 µM] (inactive) and 11% [100 µM] (inactive).

For `COC(=O)C(=O)C(C(=O)C(=O)Nc1ccccc1OC)c1nc2ccc([N+](=O)[O-])cc2[nH]c1=O` (centres undefined), the growth was 121% [100 µM] (inactive) and 68% [100 µM] (inactive).

As to `COC(=O)c1cnn2c1n[n+]([O-])c1ccccc12`, the growth is 126% [100 µM] (inactive) and 78.8% [100 µM] (inactive).

Turning to `O=C(NC1=NC2C=CC([N+](=O)[O-])=CC2S1)C(=O)Nn1c(=S)[nH]c2ccccc2c1=O` (centres undefined), the growth is 7.66% [100 µM] (active) and 13.1% [100 µM] (inactive).

Regarding `CC1C2(C)OC(=N)C(C#N)(C(c3cccc([N+](=O)[O-])c3)O2)C1(C#N)C#N` (centres undefined), the growth was 108% [100 µM] (inactive).

With `Cc1ccc(OCC2OC(n3cnc4nc(Cl)nc(Cl)c43)CC2Oc2ccc(C)cc2)cc1` (centres undefined), the growth is 1.81% [100 µM] (active) and -100% [100 µM] (active).

Consider `C/C=C1\NC(=O)[C@H]2CSSCCC=C[C@H](CC(=O)N[C@H](C(C)C)C(=O)N2)OC(=O)[C@H](C(C)C)NC1=O`, for which the growth is -93% [0.1 µM] (active) and -98.3% [0.1 µM] (active).

As for `COc1c(OC)c(OC)c2c(c1OC)c(=O)c1ccccc1n2C`, the growth is 87.4% [100 µM] (inactive) and 35% [100 µM] (inactive).

Regarding `COc1ccc2c(=O)c(-c3cc4c(cc3OC)OCO4)coc2c1`, the growth was 8.9% [100 µM] (active) and 12.1% [100 µM] (inactive).

`CC1OC(Oc2c(-c3cc(O)c(O)c(O)c3)oc3cc(O)cc(O)c3c2=O)C(O)C(O)C1O` (centres undefined): the growth is 90.9% [100 µM] (inactive) and 92.6% [100 µM] (inactive).

Turning to `COc1ccc(-c2coc3c4c(ccc3c2=O)OCO4)cc1OC`, the growth is 54.4% [100 µM] (inactive) and 6.05% [100 µM] (active).

Take `CC(=O)C1=C(C)N2C(=NC3=C(CCc4ccccc43)C2c2ccc(Cl)cc2)S1` (centres undefined): the growth was 72.8% [100 µM] (inactive) and 35.4% [100 µM] (inactive).

Take `O[C@H]1[C@H](O)[C@@H](Cn2nnc(-c3ccccc3)c2-c2ccccc2)OCO[C@@H]1Cn1nnc(-c2ccccc2)c1-c1ccccc1`: the growth was -89.7% [100 µM] (active).

Consider `O=C(O)c1n[nH]nc1Cl`, for which the growth was 98.7% [100 µM] (inactive) and 107% [100 µM] (inactive).

For `Cc1ccc2c(/C=C/c3ccc(N(C)C)cc3)ccc(C(C)C)cc1-2`, the growth is 104% [100 µM] (inactive) and -33% [100 µM] (active).

`Cc1cc(N(CCC#N)CCC#N)ccc1/C=N/NC(=O)c1cc(Cl)ccc1O`: the growth was 76.6% [100 µM] (inactive) and 12.3% [100 µM] (inactive).

Regarding `Cc1ccc(/C=N/Nc2nc3ccccc3s2)s1`, the growth was 14.8% [100 µM] (inactive) and 8.44% [100 µM] (active).

Consider `C=C1C(=O)O[C@@H]2C[C@@]3(C)CC(=O)C=C(C)[C@@H]3C[C@H]12`, for which the growth is -87.6% [100 µM] (active) and -78.7% [100 µM] (active).

For the compound `N#CC1(C#N)N[C@@H](c2ccsc2)[C@H]2C(=O)N(c3ccccc3)C(=O)[C@H]21`, the growth is 55.7% [100 µM] (inactive) and 30.9% [100 µM] (inactive).

For `COc1ccc2nc(NC(=O)/C(C#N)=C/c3ccccc3)sc2c1`, the growth is 52.5% [100 µM] (inactive) and -23.1% [100 µM] (active).

With `CC/C(Cl)=N\OC(=O)Nc1ccc(OC)cc1`, the growth was -100% [100 µM] (active).

Take `COc1ccc2c(C)cc(N/N=C/c3ccc(C)s3)nc2c1`: the growth is -66.6% [100 µM] (active) and -100% [100 µM] (active).

In the case of `Cc1ccc(/C=C2/N=C(N/N=C\c3ccccc3)NC2=O)cc1`, the growth is -15.5% [100 µM] (active) and 0.251% [100 µM] (active).

As for `C=C(CCC(C(=O)O)C1CCC2(C)C3=C(CCC12C)C1(C)CCC(O)C(C)(C)C1CC3)C(C)C` (centres undefined), the growth is -54.9% [100 µM] (active) and -100% [100 µM] (active).

In the case of `COc1ccc2cc(CN3CCC(C4CCNCC4)CC3)ccc2c1`, the growth was -89.6% [100 µM] (active) and -100% [100 µM] (active).

As to `Cc1ccc(OC2CC(n3cnc4ncnc(Cl)c43)OC2Oc2ccc(C)cc2)cc1` (centres undefined), the growth is 85% [100 µM] (inactive) and -100% [100 µM] (active).

Regarding `Clc1c(Cl)c(Cl)c2nn(C3CCCO3)nc2c1Cl` (centres undefined), the growth is 24.5% [100 µM] (inactive) and -76.8% [100 µM] (active).

`COC(=O)/C(=N\NC(=S)NN)C(C(=O)OC)C(=O)C(=O)Nc1cccc(C(F)(F)F)c1` (centres undefined): the growth is 155% [100 µM] (inactive) and 108% [100 µM] (inactive).

For the compound `CC(C)C1OC(N)=C(C#N)C1(C#N)C#N` (centres undefined), the growth is 62.1% [100 µM] (inactive) and 24.7% [100 µM] (inactive).

For `C=C1C(=O)OC2/C=C(\CO)CC/C=C(\CO)CC(OC(=O)C(C)C)C12` (centres undefined), the growth is -97% [100 µM] (active) and -96.5% [100 µM] (active).

With `NC(=S)Nc1[nH]c(=S)nc2c1SC1=N/C(=C\c3ccco3)C(=O)N12`, the growth is 75.1% [100 µM] (inactive) and 26.4% [100 µM] (inactive).

In the case of `CCC/C(Cl)=N/OC(=O)Nc1cccc(F)c1`, the growth is -100% [100 µM] (active).

Turning to `Cc1cc(S(=O)(=O)O)c(NC(=O)c2oc3cc(O)ccc3c(=O)c2C)cc1Cl`, the growth is 90.8% [100 µM] (inactive) and 91.7% [100 µM] (inactive).

Take `COC(=O)C1=CO[C@@H](OC2OC(CO)C(O)C(O)C2O)[C@H]2[C@@H](C)[C@@H](O)[C@@H](O)[C@@H]12` (some centres undefined): the growth is 102% [100 µM] (inactive) and 98% [100 µM] (inactive).

Regarding `Cc1ccc(/C=N/Nc2cnccn2)s1`, the growth was 116% [100 µM] (inactive) and 93% [100 µM] (inactive).

Regarding `CCCCCCCCCC(=O)CC(=O)c1c(O)cc(O)cc1O`, the growth is -1.86% [75 µM] (active) and 10% [75 µM] (inactive).
